# Results reported in PubChem BioAssay AID720579 (National Center for Advancing Translational Sciences (NCATS), 2013).
# The campaign covered roughly 310,000 compounds. About 1,900 (0.61%) were called active. Not shown: some 8% with an inconclusive outcome. What follows is part of a selection rich in actives, with near analogues and random picks from the rest. Unmarked numbers belong to inactive results. The call rests on the fitted dose curve; tested in A549 cells.
# Experiment: qHTS for Stage-Specific Inhibitors of Vaccinia Orthopoxvirus: mCherry Reporter Primary qHTS; further: nearly all actives have a fitted effect of over 35% in size
# Conditions: Vaccinia virus mCherry reporter infection, fluorescence; series mostly up to 36.5 µM; activity change, negative = inhibition: at the top concentration
# On the % scale 0 is the no-effect control and ±100 the full control effect; potency means the concentration at half of the fitted maximal effect.
Compound,"activity change, negative = inhibition [%]",Potency,outcome
CN(N=O)c1ccc(C=C2c3ccccc3-c3ccccc32)cc1,-18.4,–,–
CCOC(=O)c1c(NC(=S)SC)sc(C(=O)N2CCc3ccccc3C2)c1C,–,–,inactive
O=C(Nc1cccc2ccccc12)c1[nH]c(-c2ccccc2)c2c1C(=O)N(C1CC1)C2=O,-11.3,–,–
CC(C)C[C@H]1CNC(=S)N1C[C@H]1CCCN1C[C@H](Cc1ccc(O)cc1)N1C[C@H](Cc2ccc(O)cc2)N(CC2CCCCC2)C1=S,–,–,inactive
COc1ccc(C(C#N)=C2C=CC(=NO)c3ccccc32)cc1,-7.3,–,–
COc1ccc(-c2coc3c(C(=O)NC(C)C)cccc23)c(C)c1,–,–,inactive
Cc1[nH]c(=O)c(C(=O)/C=C/c2ccccc2)c2c1CCCC2,–,3.16 µM (active),–
Cc1nc2c(OCc3ccc(Cl)cc3)cccn2c1N(C)Cc1cccs1,–,–,inactive
CCn1c(=O)c(=O)[nH]c2c(=O)oc3ccc(S(=O)(=O)Nc4ccc(OC)cc4)cc3c21,-4.06,–,–
CC1(C(=O)O)CCN1C(=O)/C=C/c1ccccc1 (stereo not given),5.83,–,–
Cc1cccc(CNC(=O)c2cnn(-c3nccc(-c4ccccc4F)n3)c2C2CC2)n1,-8.11,–,–
C=CCC[C@H](Cc1ccc(F)cc1)C(=O)OC[C@@H](Cc1c[nH]c2ccccc12)NC(=O)[C@H](CC=C)CC(=O)N[C@H](CO)Cc1ccccc1,-11,–,–
CCc1ccc2c(c1)NC(=O)C2(C)Cc1ccc(OC(F)(F)F)cc1 (stereo not given),9.47,–,–
CCNc1nc(NCC)nc(N/N=C/c2ccc(O)c(OC)c2)n1,-15.6,–,–
N=C1c2ccccc2-c2ccccc21,-6.02,–,–
C/C(=N\NC(=O)c1ccccc1C)c1ccc(N2CCOCC2)cc1,-16,–,–
CC1(Oc2cccc(F)c2)CCN(Cc2ccccc2OC(F)F)C1 (stereo not given),-7.02,–,–
COc1ccc(NC(=O)c2nc(-n3nc(C)cc3C)ccc2Cl)cc1Cl,-18.6,–,–
CC(C)(C)NCC(O)COc1cccc2[nH]c(=O)[nH]c12 (stereo not given),–,–,inactive
CC(C)=CCc1ccc(O)c(=O)cc1C(C)C,–,3.16 µM (active),–
CC(C)(C)CC(C)(C)NCC(O)COCCOc1ccc(Br)cc1 (stereo not given),–,12.6 µM (active),–
CC(NC(=O)CSc1nc2c(cc1C#N)CN(C)CC2)c1ccccc1 (stereo not given),–,10 µM (active),–
CC(C)C1N=C2c3ccccc3N=C(SCC(=O)c3ccc(O)c(O)c3)N2C1=O (stereo not given),–,11.2 µM (active),–
COc1c(O)ccc2c1CN1CCc3cc4c(cc3C1C2)OCO4 (stereo not given),–,11.2 µM (active),–

Compound,"activity change, negative = inhibition [%]",Potency,outcome
O=C(c1ccc(CS(=O)Cc2ccccc2Cl)o1)N1CCN(c2ccccc2)CC1 (stereo not given),-6.54,–,–
CCCn1c(=N)n(CC(=O)c2ccc(Cl)c(Cl)c2)c2ccccc21,-14.5,–,–
CCNC(=O)N1c2ccccc2Sc2ccccc21,-3.31,–,–
COC(=O)[C@]12CCCCC=C1N(CCC1=CCCCC1)C(=O)[C@H](CC(=O)N1CCSCC1)C2,-2.98,–,–
COc1cccc(NC(=O)C2(C)CCN2C(=O)CCC2CCCC2)c1 (stereo not given),–,–,inactive
CN(C)c1cccc(NC(=O)c2ccc(-c3ccc(F)c(F)c3)c3ccoc23)c1,–,–,inactive
CCOC1=C2[C@@H](CN(S(=O)(=O)c3ccc(C)cc3)[C@H]2c2ccccc2F)[C@H]2C(=O)N(Cc3ccccc3)C(=O)[C@H]2C1,–,–,inactive
COc1ccc2c(c1)Cc1sc(NC(=O)c3ccccc3Br)nc1-2,–,11.2 µM (active),–
C/C=C/C(=O)OCc1csc(CC(=O)Nc2ccccc2C)n1,–,5.01 µM (active),–
Cc1ccccc1-c1nc(NC(C)C)nc2cc(-c3ccccc3)sc12,–,–,inactive
N#Cc1ccc(C(C(=O)NCc2ccccc2)n2c(=O)c(-c3ccco3)nc3ccccc32)cc1 (stereo not given),3.83,–,–
CSCCC(C(=O)NC(C)(C)C)n1c(-c2ccccc2)nc2ccccc21 (stereo not given),5.73,–,–
CC1=C(C(=O)N(C(C)C)C(C)C)CC(CC(=O)NCC2CCCCC2)C(=O)N1Cc1ccccc1 (stereo not given),8.68,–,–
O=C(N/N=C/c1ccccc1O)/C(=C/c1ccccc1)CCO,–,7.08 µM (active),–
CCC(c1nnnn1-c1ccc2c(c1)OCCO2)N1CCN(c2ccc(C(F)(F)F)cn2)CC1 (stereo not given),-14.7,–,–
CC(=O)N1CCc2c(sc(NC(=O)CCS(=O)(=O)c3ccc(C)cc3)c2C(N)=O)C1,-21.1,–,–
Cc1cccc(-n2c(C)cc(/C=N/NC(N)=S)c2C)c1,-5.12,–,–
CCCNC(=O)C1(C)CCN1C(=O)Cc1ccc(-c2ccccc2)cc1 (stereo not given),-12,–,–
c1ccc(C(=NNc2nc3ccccc3s2)c2ccccn2)cc1,–,7.08 µM (active),–
O=C(CCN1C(=O)/C(=C/c2cccs2)SC1=S)NNC(=O)c1cccc(O)c1,–,–,inactive
OC[C@@H]1CN(Cc2ccc(F)cc2)C[C@H](n2cnc3c(NC4CCCC4)ncnc32)O1,-6.71,–,–
CCOC(=O)[C@]12CCCC=C1N(Cc1ccc3c(c1)OCO3)C(=O)[C@H](CC(=O)N1CCN(C(=O)c3ccco3)CC1)C2,17.3,–,–
COc1ccccc1CNc1nc(Nc2ccccc2Cl)c2sccc2n1,7.85,–,–
CC(C)Nc1nc(NCCOc2ccccc2Cl)c2sccc2n1,–,–,inactive

Compound,"activity change, negative = inhibition [%]",Potency,outcome
Cc1ccc2nc(-c3ccccc3)c(CC3CCCCC3)n2c1,–,–,inactive
CN1OC[C@@H]2CN(C(=O)c3ccc(-c4ccccc4)cc3)[C@H](c3ccc(-c4cccc(F)c4)cc3)C[C@@H]21,-2.21,–,–
COc1ccc(NS(=O)(=O)c2ccc(N3CCOCC3)c(NC(=O)c3ccccc3Br)c2)cc1,–,–,inactive
CCOc1cc(/C=C2\SC(N3CCCC(C)C3)=NC2=O)ccc1O (stereo not given),–,11.2 µM (active),–
Cc1cc(N/N=C\c2ccc(Br)cc2)nc(-n2nc(C)cc2C)n1,–,2.24 µM (active),–
CC(C)c1cc(C(=O)NC2CCCCCC2)c2ccccc2n1,-3.55,–,–
CCOC(=O)C1=CCC(c2ccc(F)cc2)N(S(=O)(=O)c2ccc(C)cc2)C1 (stereo not given),18.9,–,–
CC(=O)c1ccc(Nc2nc(C(N)c3ccccc3Cl)cs2)cc1 (stereo not given),-16.5,–,–
N#Cc1cccc(NC(=O)c2cc(C3CCCCN3C(=O)CCc3ccccc3)on2)c1 (stereo not given),1.36,–,–
CC(=O)Nc1cccc(Nc2nc(-c3cccs3)nc3ccccc23)c1,–,7.08 µM (active),–
COc1ccc(NC(=O)c2cnc(NS(=O)(=O)c3ccccc3)nc2)cc1,-2.69,–,–
CCOC(=O)[C@]12CCCC=C1N(CCC1=CCCCC1)C(=O)[C@H](CC(=O)N1CCCCC1)C2,-13.6,–,–
CC(C)N1CCc2c(sc(NC(=O)Cc3ccccc3)c2C#N)C1,-27,–,–
COC(=O)CC1C(C)(C)C(OC(C)=O)C2CC3=C4CC(=O)OC(c5ccoc5)[C@]4(C)CCC3[C@@]1(C)C2=O (stereo not given in full),-21.6,–,–
C/C(=N\NC(=O)c1ccccc1F)c1ccccn1,–,2 µM (active),–
COc1ccc(-c2cc(C(=O)Nc3ccccc3O)c3ccccc3n2)cc1,-20.4,–,–
OCCC#Cc1ccc(N2C(c3ccsc3)=Cc3ccc(F)cc3C2c2c[nH]c3ccccc23)cc1 (stereo not given),8.59,–,–
Cc1ccc(S(=O)(=O)Nc2nc(C)cc(N/N=C/c3ccc(O)cc3)n2)cc1,-6.98,–,–
O=c1[nH]c(NCCO)nnc1Cc1ccc(Cl)cc1,-6.45,–,–
O=C(CCCO)N/N=C/c1cc(Br)ccc1O,-8.6,–,–
Cc1ccc(NC(=O)c2cc(-c3ccccc3O)n[nH]2)cc1C,–,–,inactive
CCCCC(=O)N(C)c1c(CC)nc2c(OCc3ccc(S(C)(=O)=O)cc3)cccn12,-16,–,–
CCCCCNC(=O)Cc1ccc(OC)cc1,–,–,inactive
CCCOc1ccc(F)cc1-c1cc(C(=O)NCc2ccc(F)cc2)[nH]n1,-8.69,–,–

Compound,"activity change, negative = inhibition [%]",Potency,outcome
COC(=O)[C@]12CCCCC=C1N(Cc1ccco1)C(=O)[C@H](CC(=O)NCC1CCCCC1)C2,32.7,–,–
C#CCSc1nnc(-c2sc3ccccc3c2Cl)o1,–,11.2 µM (active),–
COCC1CCCCN1C(=O)c1cc(COc2ccc(C)c(C)c2)on1 (stereo not given),–,–,inactive
Cc1cc2c(cc1C)N1C(=O)c3cc4ccccc4cc3NC(=O)C1C(=O)N2 (stereo not given),11.5,–,–
Cc1ccc(S(=O)(=O)N2CCC(C(=O)Nc3cc(C)ccc3C)CC2)cc1,-25.2,–,–
O=C(COC(=O)COc1cc(Cl)c(Cl)cc1Cl)NC1CC1,-2.27,–,–
COCc1cccc(-c2csc(C(O)c3ccc(F)cc3)n2)c1 (stereo not given),–,–,inactive
CCCCCCCNc1ccc(/C=C/c2ccnc3ccccc23)cc1,33.6,–,–
CCC(C(=O)NC(C)(C)C)n1c(-c2ccccc2)nc2ccccc21 (stereo not given),-9.32,–,–
CCOC(=O)[C@]12CCCC=C1N(Cc1cccc3ccccc13)C(=O)[C@H](CC(=O)NCC13CC4CC(CC(C4)C1)C3)C2,-0.908,–,–
CC1(C(=O)NS(=O)(=O)c2ccccc2)CCN1C(=O)C/C=C/c1ccccc1 (stereo not given),-13.6,–,–
CCCCC(CCCC)c1ccc(C=Nc2ccc(/C=C/c3ccnc4ccccc34)cc2)cc1,-8.04,–,–
CC1=C(C(=O)Nc2ccccc2)S(=O)(=O)CCO1,–,0.891 µM (active),–
COc1ccccc1Cc1c(-c2ccc(Cl)cc2)nc2c3ccccc3ccn12,-7.18,–,–
CC(C)NC(=S)NN=C1CCCCCCCCCCC1,-5.08,–,–
C/C(=N\NC(=O)Cc1ccc(Cl)cc1)c1ccccn1,–,5.01 µM (active),–
Cc1cc(C(=O)CCC(=O)NNC(=O)c2ccccc2O)c(C)s1,-14.3,–,–
CCN1CCN(c2ccc(/C=C/c3ccnc4ccccc34)cc2)CC1,8.12,–,–
O=C(CO/N=C/c1ccccc1O)NNC(=O)c1ccccc1Cl,-20.3,–,–
CC1=C(C(=O)Nc2ccccc2)SCCO1,–,–,inactive
COc1ccc(C(C)(C)C)cc1NC(=O)CN(C)C1=NS(=O)(=O)c2ccccc21,-6.16,–,–
CC1(c2cccc(Br)c2)NC(=O)N(CC(=O)NCCC2=CCCCC2)C1=O (stereo not given),-13.2,–,–
O=C(NCCOc1ccccc1)N1[C@H]2CC[C@@H]1C=C(c1ccc(F)cc1OCc1ccccc1)C2,-10.1,–,–
